The values that follow come from ChEMBL document CHEMBL3988442, “University of Dundee, Small-Polar-MMV Screening Library” (2021).

SMILES strings stand for the structures. Out of some 48,000 compounds screened, about 13,000 (27%) showed an effect of 50% or more. The list shows a part of the results.

For this assay, the system named is Wolbachia pipientis. Kind of assay: Anti-Wolbachia Cell-Based Screen. The format is functional. Set-up: scale not given: in the data most compounds retested in dose-response had high values. As to conditions: 5 µM.
As to `CCN(CC)c1ccc(NC(=O)N2CCc3sccc3C2)cn1`, the “Percent Effect” value is -4.731%.

In the case of `CCCN1CCN(S(=O)(=O)c2ncn(C)c2Cl)CC1`, the “Percent Effect” value was found to be 1.683%.

Take `CO[C@@H]1CCN(C(=O)Cc2cccc(F)c2)[C@H]1Cc1cccnc1.O=C(O)C(F)(F)F`: the “Percent Effect” value is given as 114.6%.

`CC(C(=O)Nc1ncccn1)N1CCC(n2ccnc2)CC1` (stereo not drawn): the “Percent Effect” value is reported as -2.043%.

With `COCCC(=O)NC(C)(C(N)=O)c1cccc(Cl)c1` (stereo not drawn), the “Percent Effect” value was 111.9%.

Regarding `COc1ccc(Br)c(C(=O)NCC2CCN(S(=O)(=O)C3CC3)CC2)c1`, the “Percent Effect” value amounted to -4.78%.

In the case of `O=C(N1CCCC1)N1C[C@@H]2CN(Cc3ccoc3)CCO[C@@H]2C1`, the “Percent Effect” value is 26.69%.

In the case of `CC(C)N(C)Cc1nnc2n1CCCN(c1ncccn1)C2.O=C(O)C(F)(F)F`, the “Percent Effect” value worked out at 99.37%.

As for `CC(=O)N1CCC(N2CCN3C(=O)N(c4ccccc4)C[C@H]3C2)CC1`, the “Percent Effect” value is listed as -6.558%.

On to `O=S(=O)(c1cc(F)ccc1F)N1CCCC1c1ccco1` (stereo not drawn), for which the “Percent Effect” value came to 90.48%.

As to `Cc1nc(N)nc(N2CCOc3ccc(CO)cc3C2)c1C`, the “Percent Effect” value amounted to -10.79%.

As for `O=C(NCC1CC1)[C@@H]1CC[C@@H]2[C@@H](CCN2CCOCc2ccccc2)O1`, the “Percent Effect” value is recorded as -46.75%.

For `Cc1ccc(C(=O)NCCNC(=O)N(C)C(C)c2ccccn2)cc1` (stereo not drawn), the “Percent Effect” value is given as -4.194%.

Regarding `Cc1ccc(CN2C[C@@H]3[C@@H](C(=O)NCC(C)C)CCS(=O)(=O)[C@@H]3C2)cc1.O=C(O)C(F)(F)F`, the “Percent Effect” value came out at 114.4%.

`Cc1ccc(N2CCCC(N3CCN(CC(F)F)CC3)C2=O)cc1` (stereo not drawn): the “Percent Effect” value is given as -21.44%.

With `Cc1cc(C2CCCN(C(=O)COc3cc(F)ccc3F)C2)n[nH]1` (stereo not drawn), the “Percent Effect” value is given as -12.04%.

Consider `CNC(=O)c1ccc(CNC(=O)c2cc(C(C)C)n(C)n2)cc1`, for which the “Percent Effect” value stood at -0.9811%.

For `CN(C)C(=O)NC[C@@H]1OC[C@H]2CN(Cc3cccc(F)c3)CC[C@H]21.O=C(O)C(F)(F)F`, the “Percent Effect” value is recorded as -1.144%.

Regarding `Cc1ccccc1OCC(O)C(=O)N1CCC2(CC1)CN(C)C(=O)O2` (stereo not drawn), the “Percent Effect” value stood at -0.4396%.

On to `N#CCCN(CCC#N)C(=O)CN1CCCC1Cc1cccc(F)c1` (stereo not drawn), for which the “Percent Effect” value is -4.236%.

Turning to `CCC1=N[C@@]2(CC[C@@H]3CN(S(=O)(=O)CC)C[C@@H]32)C(=O)N1CCOC`, the “Percent Effect” value was -7.119%.

Consider `CN(C)c1cc(CNC(=O)c2ccc(F)cc2F)ccn1`, for which the “Percent Effect” value was 0.296%.

As for `Cc1cc(C2CCC2)nc(N2CCC3(CC2)OCCCC3O)n1` (stereo not drawn), the “Percent Effect” value is given as -2.811%.

`O=C(Cc1csc(-c2ccco2)n1)N1CCN(c2cnccn2)CC1`: the “Percent Effect” value was 16.12%.

With `Cl.O=C(NC1CCCC1)c1cc(C2CCCNC2)n[nH]1` (stereo not drawn), the “Percent Effect” value was 150.1%.

`CC(C)NC(=O)[C@]12COC[C@H]1CN(Cc1cnn(C)c1)C2`: the “Percent Effect” value was determined as 82.27%.

For the molecule `Cc1nsc(NCc2ccc(S(=O)(=O)N(C)C(C)C)cc2)n1`, the “Percent Effect” value is recorded as 22.68%.

Take `CC(SCCNS(=O)(=O)c1cnn(C)c1)c1cccs1` (stereo not drawn): the “Percent Effect” value was 10.16%.
